# MPTP inh – blocks calcium-induced mitochondrial swelling; isolated mouse mitochondria, Ca2+ swelling absorbance, 30 min; inhibition, % at 10 µM; 360,000 tested, 1.4% active; AID 602449;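 active = inhibition of 50% or more, scaled per plate between neutral and stimulator controls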;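 also: 0% = DMSO wells given calcium and 100% = 1 mM EGTA wells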
# Mdm2-MdmX inh – disrupts the human Mdm2-MdmX interaction. AID 485346. 330,000 tested, 3% active. SaOS-2 split-luciferase Mdm2/MdmX complementation, luminescence. inhibition, % at 8 µM. O15151+Q00987;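 active = inhibition of at least 50% at 8 µM in the primary screen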
# Target sequence (O15151 whole entry, looked up): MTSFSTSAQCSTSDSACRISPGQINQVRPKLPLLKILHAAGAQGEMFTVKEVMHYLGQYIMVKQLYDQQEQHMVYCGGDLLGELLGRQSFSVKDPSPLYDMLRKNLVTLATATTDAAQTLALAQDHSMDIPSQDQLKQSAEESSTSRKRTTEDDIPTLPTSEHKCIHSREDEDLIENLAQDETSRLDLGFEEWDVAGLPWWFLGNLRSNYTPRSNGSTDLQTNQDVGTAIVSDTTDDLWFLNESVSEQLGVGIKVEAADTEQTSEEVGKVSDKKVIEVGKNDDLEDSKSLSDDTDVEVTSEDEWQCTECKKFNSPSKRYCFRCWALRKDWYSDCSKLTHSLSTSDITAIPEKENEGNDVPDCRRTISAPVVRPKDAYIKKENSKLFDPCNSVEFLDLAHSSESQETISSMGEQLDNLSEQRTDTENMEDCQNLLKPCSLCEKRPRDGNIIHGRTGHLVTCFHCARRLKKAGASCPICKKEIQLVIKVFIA
# Target sequence (Q00987 whole entry, looked up): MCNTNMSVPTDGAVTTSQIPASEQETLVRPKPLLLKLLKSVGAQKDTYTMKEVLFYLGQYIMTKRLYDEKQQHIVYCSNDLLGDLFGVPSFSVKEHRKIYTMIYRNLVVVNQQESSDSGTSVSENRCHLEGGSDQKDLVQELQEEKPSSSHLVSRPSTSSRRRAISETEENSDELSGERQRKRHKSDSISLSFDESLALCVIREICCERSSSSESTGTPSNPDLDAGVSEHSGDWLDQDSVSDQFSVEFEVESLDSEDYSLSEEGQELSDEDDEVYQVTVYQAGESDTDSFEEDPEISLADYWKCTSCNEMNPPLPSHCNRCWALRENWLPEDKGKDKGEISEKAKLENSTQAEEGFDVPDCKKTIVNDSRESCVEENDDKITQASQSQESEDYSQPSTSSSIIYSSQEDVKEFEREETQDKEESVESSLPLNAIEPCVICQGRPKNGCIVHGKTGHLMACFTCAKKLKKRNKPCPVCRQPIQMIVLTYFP
# TIM10 inh – inhibits growth of TIM10 yeast strain. 330,000 tested, 1.4% active. S. cerevisiae TIM10 strain growth, BacTiter-Glo luminescence, 24 h. inhibition, % at 10 µM. AID 463195;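 active = inhibition of 40% or more at the single tested concentration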;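 also: wild-type TIM10 isogenic control strain grown at permissive 25 °C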
# tim10-1 inh – tim10-1 yeast growth inhibition; S. cerevisiae tim10-1 ts strain growth, BacTiter-Glo, 24 h; inhibition, % at 20 µM; 330,000 tested, 2.2% active; AID 463190;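 active = inhibition of at least 40%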;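 also: mutant grown at 25 °C; 0% = DMSO wells with yeast and 100% = wells holding no yeast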
# tim23-1 inh – tim23-1 yeast growth inhibition; S. cerevisiae tim23-1 growth, BacTiter-Glo luminescence, 24 h; inhibition, % at 20 µM; 330,000 tested, 1.3% active; AID 463212;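 active = growth inhibition of the mutant yeast at or above 50%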;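 also: temperature-sensitive mutant grown at 25 °C; plate controls were DMSO-treated mutant yeast for no effect and medium wells lacking yeast for full effect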
# tim10 confirm – confirmation of TIM10 yeast growth inhibitors. shares compounds with TIM10 inh. S. cerevisiae tim10 strain growth, BacTiter-Glo luminescence, 24 h. inhibition, % at 10 µM. 4,600 tested, 63% active. AID 463215;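 active = inhibition of yeast growth at or above a set limit in either of two replicates at 10 µM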;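 also: this counterscreen used the strain with wild-type TIM10; 0% = yeast with DMSO and 100% = medium wells lacking yeast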
# * hit, by the source's call; / = no result shown. In the library only some 6.3% were active in any assay of this set; here they are far more common.
SMILES,MPTP inh,Mdm2-MdmX inh,TIM10 inh,tim10-1 inh,tim23-1 inh,tim10 confirm
Cc1ccc(CNC(=O)c2cc3c(=O)n4ccccc4nc3n(Cc3ccco3)c2=N)cc1,-0.6,43.5,8.7,1.1,4.1,/
CCOc1ccc(NC(=O)c2ccccc2OCC(=O)c2ccccc2)cc1,7.6,15.6,44.7*,33.2,10.8,28.2
CCc1nc2ccc(C(=O)Nc3cccc(NS(C)(=O)=O)c3)cn2c1N(CCC(C)C)CCN(C)C,-1.7,/,/,/,/,/
C=CCc1c(C)nc(-c2ccccc2)nc1Nc1ccc(O)cc1,1.5,30.0,40.3*,33.0,49.5,31.2
Cc1ccc(S(=O)(=O)N2C[C@H]3C(=O)C[C@@H](c4ccc(Cl)cc4)N(S(=O)(=O)c4ccc(C)cc4)[C@H]3C[C@H]2c2ccc(Cl)cc2)cc1,0.8,/,/,/,/,/
Cn1c(=O)n(Cc2ccccc2)c(=O)c2c1nc1n2CCCN1C1CCCCC1,2.4,46.5,41.0*,33.0,17.9,26.8
O=C(O)c1c(Cl)cccc1Nc1ccccc1,1.1,/,/,/,/,/
COc1cccc(NC(=O)Nc2ccc(Cc3ccncc3)cc2)c1,44.7,10.6,43.7*,33.2,26.2,-1.8
O=C(NC1CCCCCCC1)NC1CCCCC1,0.5,-42.3,49.6*,29.6,32.8,23.5
O=C(CNCCC1=CCCCC1)Nc1ccccc1N1CCCCC1,0.3,-11.1,40.5*,28.0,33.4,23.6
CCN(CC)C(=O)Oc1ccc2c(=O)c(-c3ccc(OC)cc3)c(C)oc2c1,-1.7,-1.9,45.1*,36.3,33.5,30.0
CC(C)NC(=O)[C@]1(C)CCC[C@@]2(C)C3CC[C@@]4(C)C[C@]3(CCC21)CC4=O (stereo partly specified),0.2,-24.0,3.5,14.5,45.0,/
S=c1nc(SCc2ccccc2)[nH]c2ccccc12,-0.7,-9.5,49.4*,36.0,12.0,39.5*
OCc1ccnc2c(O)cccc12,-0.8,20.7,6.0,22.9,20.4,/
COc1cc(/C=N/NC(=S)NC2CC3C=CC2C3)cc(OC)c1OC (stereo unspecified),3.3,48.5,49.0*,11.4,41.2,30.8*
CCOc1ccc(-n2ccnc(SCC(=O)Nc3ccc(OC)cc3OC)c2=O)cc1,-1.0,-6.4,14.8,27.4,8.6,/
CC(C)N1CCC1(C)C(=O)Nc1ccccc1OC(F)F (stereo unspecified),1.4,/,/,/,/,/
COc1ncnc2c1ncn2CCCN1CCN(Cc2ccc(C)cc2)CC1,-0.4,/,/,/,/,/
CCOC(=O)N1CCN(C(=O)c2ccc3c(c2)sc2nc(-c4ccc(OC)cc4)cn23)CC1,1.0,4.9,49.9*,18.0,16.3,44.3*
C[C@]12c3[nH]c4ccc(Cl)cc4c3CCN1C(=O)[C@@H](CC(=O)NCc1cccc(C(F)(F)F)c1)C[C@@H]2C(=O)N1CCOCC1,1.3,27.7,-6.9,18.3,35.2,/
COc1ccc(-c2ccc(SCC(=O)c3cccs3)nn2)cc1,-0.2,-31.6,42.7*,20.3,12.5,28.6
N#C/C(=C/c1cccs1)c1nc2ccccc2[nH]1,1.9,-51.9,49.7*,-4.8,34.0,-34.6
COc1cc(NC(=O)Nc2nnc([C@H]3C[C@H](O)[C@@H](CO)O3)s2)cc(OC)c1OC,-1.1,/,/,/,/,/
Cc1cc(C)n2nc(C(=O)OCC(=O)NC3CCS(=O)(=O)C3)nc2n1 (stereo unspecified),-1.9,/,/,/,/,/
CCc1ccc(S(=O)(=O)Nc2ccc(-c3ccc4nnc(C)n4n3)cc2)s1,-0.4,13.6,9.7,10.0,13.2,/
SMILES,MPTP inh,Mdm2-MdmX inh,TIM10 inh,tim10-1 inh,tim23-1 inh,tim10 confirm
CC(=O)N/N=C/c1ccccc1OCCOc1cccc(C)c1,-0.2,24.4,47.4*,10.3,49.3,34.2*
CC1Cc2ccccc2N1C1=NS(=O)(=O)c2ccccc21 (stereo unspecified),1.4,-45.4,41.8*,28.1,31.0,10.3
CC1(C(=O)NS(=O)(=O)Cc2cccc(Cl)c2)CCN1C(=O)CCc1cccs1 (stereo unspecified),-0.8,/,/,/,/,/
O=C(NC(=S)N1CCc2ccccc21)c1ccccc1Br,-1.0,-15.2,40.6*,23.8,33.8,31.4*
CN(C(=O)CN1CCN(c2cc(-c3ccc(-c4ccccc4)cc3)ncn2)CC1)c1ccccc1,0.2,/,/,/,/,/
Cc1c(C(=O)NCc2ccc3c(c2)OCCO3)sc(=O)n1Cc1cccc(C(F)(F)F)c1,-1.0,/,/,/,/,/
CC(C)CNc1nnnc2c1sc1nc(N3CCOCC3)c3c(c12)CC(C)(C)SC3,2.3,35.1,40.2*,37.1,3.5,21.1
CCCCNC(=O)C1(C)CCCCN1C(=O)c1ccc2c(c1)CCO2 (stereo unspecified),0.1,/,/,/,/,/
COc1ccc(C2CC(=O)C(C=NCC(C)C)=C(O)C2)cc1 (stereo unspecified),0.6,11.6,96.6*,-9.1,7.9,1.4
CCOC(=O)c1cnc(-n2nc(C)cc2C)nc1NCc1ccccc1,4.6,17.4,43.5*,35.7,40.4,38.7*
O=C1c2ccccc2C(=O)c2cc(NC(=O)C3CC3)ccc21,1.3,-124.2,44.1*,34.4,37.9,15.6
CN1OC[C@@H]2CN(S(=O)(=O)c3cccc4ccccc34)[C@H](c3ccc(-c4cccnc4)cc3)C[C@@H]21,-0.4,/,/,/,/,/
N#CCC1c2ccccc2CCN1C(=O)Nc1cccc(C(F)(F)F)c1 (stereo unspecified),0.7,23.6,6.2,33.6,14.9,/
COc1ccc(OC(=O)Cc2cccc3ccccc23)cc1,5.4,/,/,/,/,/
C#CCOCCOCCOCCNc1nc(N2CCN(C(=O)Cn3cc(CCCN=C(N)N)nn3)CC2)nc(N2CCN(C(=O)[C@H](C)n3cc(CCCN=C(N)N)nn3)CC2)n1,-1.0,25.9,60.5*,-3.6,-10.1,-8.2
CCCN(CCC)CCNC(=O)c1cc2c(-c3ccc(Cl)cc3)nn(C)c2s1,-1.0,23.9,13.3,39.6,27.8,/
COc1ccc(C(=O)Nc2ccc3c(c2)C(=O)c2ccccc2C3=O)cc1OC,-2.0,-10.8,5.4,-6.8,-1.7,/
CC[C@H](C)[C@@H](CO)NC(=O)[C@H]1O[C@@H](n2ccc(N)nc2=O)[C@H](O)[C@@H]1O,-0.1,/,/,/,/,/
O=C(N/N=C/c1cccc(O)c1)c1ccc2c(c1)OCCO2,-0.8,-96.4,6.1,10.1,5.8,/
C[C@@H]1CCCCO[C@H](CN(C)C(=O)Nc2ccc3c(c2)OCO3)[C@H](C)CN([C@@H](C)CO)C(=O)c2cc(NS(=O)(=O)c3ccc(Cl)cc3)ccc2O1,0.0,/,/,/,/,/
O=C(CSC(=S)N1CCCC1)Nc1cc2c(cc1Br)OCCO2,-1.5,-2.4,5.2,6.6,8.8,/
O=C(O/N=C1/CCCc2occc21)c1ccc(Cl)cc1Cl,5.4,8.9,44.2*,22.8,13.9,38.1*
COc1cc(CNCCc2ccc(S(N)(=O)=O)cc2)ccc1OCC(=O)NC(C)(C)C,0.0,20.4,-10.4,8.9,5.9,/
O=C(/C=C/c1cccc(Br)c1)NCC1CCCCC1,23.5,3.5,41.1*,25.6,21.6,33.4*
